Source: PubChem (National Center for Advancing Translational Sciences (NCATS))
Only some compounds are listed: those with a hit (about 2.4% of all), similar ones and a draw of the others.
FEN1 inh-1: blocks human flap endonuclease 1 | actives 0.35% (n = 390,000) | Potency, µM (highest dose often 114 µM), without a hit: top-dose activity change, negative = inhibition, most hits filed as inhibitors | AID 588795 | Recombinant FEN1 flap cleavage, fluorescence, 15 min; note: % is set by controls: 0 for no effect and ±100 for the full control effect; nearly all actives have a fitted effect of over 65% in size
Target sequence (P39748 whole entry, looked up): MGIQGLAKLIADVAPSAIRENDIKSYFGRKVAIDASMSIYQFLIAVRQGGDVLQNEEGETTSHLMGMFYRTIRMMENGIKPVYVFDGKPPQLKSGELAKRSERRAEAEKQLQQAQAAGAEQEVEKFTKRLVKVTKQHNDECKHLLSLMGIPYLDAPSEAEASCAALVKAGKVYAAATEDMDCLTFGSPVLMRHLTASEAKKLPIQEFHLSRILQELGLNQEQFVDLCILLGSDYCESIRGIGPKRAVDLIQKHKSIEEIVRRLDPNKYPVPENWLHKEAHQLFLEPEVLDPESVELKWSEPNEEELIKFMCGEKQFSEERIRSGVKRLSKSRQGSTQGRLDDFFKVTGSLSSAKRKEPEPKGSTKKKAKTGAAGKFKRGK
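Recombinant FEN1 (10 nM) was preincubated with pin-transferred compounds for 15 min at room temperature, then flap DNA substrate (50 nM final) was added. Plates were read at 0 and 15 min, and normalized concentration–response data were fitted to a four-parameter Hill equation.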
Pol iota inh: inhibitors of human DNA polymerase iota; Potency, µM (highest dose often 115 µM), without a hit: at the top dose activity, negative = inhibition, usual class: inhibitors; actives 1% (n = 390,000); Q9UNA4; Pol iota fluorescent replication assay, 10 min
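Fluorescent replication assay read twice, at 0 min and 10 min after adding 50 nM (final) substrate. Enzyme (10 nM) and compounds were first incubated 15 min at room temperature; enzyme-free buffer wells were negative controls.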
Tb PGK inh: inhibitors of T. brucei phosphoglycerate kinase | P07378 | PGK/GAPDH coupled, Kinase-Glo luminescence, 60 min | Potency, µM (doses to about 57.5 µM), inactives show top-dose activity change, negative = inhibition, hits mostly inhibitors | actives 0.043% (n = 380,000) | AID 602233; note: % is set by controls: 0 for no effect and ±100 for the full control effect; nearly all actives have a fitted effect of over 60% in size
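Luminescent ATP detection (Kinase-Glo Plus) follows a 60-minute room-temperature incubation, with wells lacking PGK as controls. Buffer: 100 mM TEA (pH 7.6), 5 mM MgCl2, 0.01% Tween-20. Coupling enzyme GAPDH (100 nM final) supplies unstable 1,3-BPG in-well.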
Pol eta inh-1: DNA polymerase eta (human) inhibition | Q9Y253 | Potency, µM (doses to about 114 µM), for inactives: at the top dose activity change, negative = inhibition, most hits filed as inhibitors | AID 588591 | actives 1.2% (n = 390,000) | recombinant Pol eta, fluorescent DNA replication assay; note: % is set by controls: 0 for no effect and ±100 for the full control effect
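Pol eta at 10 nM preincubated with compounds 15 min at room temperature; reaction started with fluorescent substrate (50 nM final) and read kinetically at 0 and 10 min.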
POLB inh: DNA polymerase beta (human) inhibition; P06746; Pol beta primer extension/strand displacement, fluorescence kinetic; Potency, µM (doses to about 114 µM), for the others: at the highest dose activity change, negative = inhibition, actives largely listed as inhibitors; actives 1.3% (n = 340,000); note: % is set by controls: 0 for no effect and ±100 for the full control effect
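Pol beta (10 nM) and compounds were preincubated 15 min at room temperature, then 50 nM substrate (final) started primer extension/strand displacement. Reads were taken at 0 and 10 min; concentration-response data were fitted to a four-parameter Hill equation.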
Pol kappa inh-1: blocks human DNA polymerase kappa activity; AID 588579; Potency, µM (series often up to 107 µM), inactives show at the highest dose activity, negative = inhibition, actives largely listed as inhibitors; actives 0.53% (n = 400,000); purified Pol kappa, fluorescent DNA synthesis assay, 10 min; Q9UBT6; note: % is set by controls: 0 for no effect and ±100 for the full control effect
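Activity was followed as the change in fluorescence between reads at 0 and 10 min after starting the reaction with 50 nM substrate. Beforehand, 10 nM polymerase had been preincubated with compound for 15 min at room temperature.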
PGK validate: TbPGK inhibition, hit validation; TbPGK coupled GAPDH assay, Kinase-Glo luminescence; actives 79% (n = 500); Potency, µM (top dose mostly 57.5 µM), inactives show top-dose activity change, negative = inhibition, actives largely listed as inhibitors; AID 686980; shares compounds with Pol kappa inh-1; note: % is set by controls: 0 for no effect and ±100 for the full control effect; nearly all actives have a fitted effect of over 65% in size
POLI cherry-pick: Human Pol iota inhibitor confirmatory assay. shares compounds with Pol kappa inh-1. Pol iota primer extension, TAMRA/BHQ fluorescence. Potency, µM, usual class: inhibitors. actives 77% (n = 1,500). AID 720496
Pol kappa inh-2: Pol kappa (human) inhibition, cherry-pick confirmation. shares compounds with Pol eta inh-1. purified Pol-kappa, fluorescent strand-displacement substrate. Potency, µM, hits mostly inhibitors. actives 76% (n = 920). AID 720501
Pol eta inh-2: Pol eta (human) inhibition, cherry-pick confirmation | actives 64% (n = 2,600) | Potency, µM, hits mostly inhibitors | Pol eta primer extension, TAMRA/BHQ fluorescence, 10 min | AID 720502 | shares compounds with Pol eta inh-1
FEN1 inh-2: FEN1 inhibition, cherry-pick retest | AID 720498 | FEN1 flap cleavage, TAMRA/BHQ2 fluorogenic DNA substrate | shares compounds with FEN1 inh-1 | Potency, µM, usual class: inhibitors | actives 79% (n = 880); note: nearly all actives have a fitted effect of over 60% in size
The depositor's hits bear a star; i = inactive; ? = inconclusive; / = no result given; [ ] = remark or other dose. Calls come from the whole dose curve; as a rule, active = well fitted curve in the direction sought with a large enough effect; inconclusive = small, poorly fitted or top-dose-only effect, or another doubt; inactive = no such curve, though single readings can be large; an effect the other way counts as inactive or inconclusive. Potency is the fitted concentration of half-maximal effect.

SMILES	FEN1 inh-1	Pol iota inh	Tb PGK inh	Pol eta inh-1	POLB inh	Pol kappa inh-1	POLI cherry-pick	Pol eta inh-2	FEN1 inh-2	others
Cc1cc(NC(=O)CSc2cn(CCNC(=O)c3ccccc3)c3ccccc23)no1	32µM*	?	7.1µM*	?	19%	11µM*	8.4*	11*	67*	PGK validate=1.2µM*
CCOc1cc(/C=C2/NC(=S)NC2=O)ccc1OCc1ccc([N+](=O)[O-])cc1	-5%	?	-3%	?	?	-4%	?	/	/
CNCCN(C)c1nc(-c2cccs2)nc2ccccc12	?	?	/	/	/	-12%	/	/	/
Cc1ccc(NC(=O)N2CCN(c3nnc(C)c4c(C)n(-c5ccc(Cl)cc5)nc34)CC2)c(C)c1	-6%	-4%	/	/	8%	-5%	/	/	/
COc1cccc2c1C(=O)c1c(O)c3c(c(O)c1C2=O)C[C@@](O)(C(C)=O)C[C@@H]3O[C@H]1C[C@H](N)[C@H](O)[C@H](C)O1	i	35µM*	-10%	-12%	28µM*	5.6µM*	17*	67*	34*	Pol kappa inh-2=?
Nc1nonc1-c1nc2ccccc2n1CC(=O)N/N=C/c1ccc(-c2cccc(C(=O)O)c2)o1	45µM*	18µM*	?	18µM*	20µM*	?	75*	24*	38*
COc1ccc(C(=O)N2C(=S)NC(=O)/C2=C\c2ccc(C)cc2)cc1	?	?	?	?	50µM*	?	75*	?	/
O=c1c2ccccc2oc2cc(-c3ccc4[nH]ccc4c3)ccc12	14%	8%	i	-8%	/	6%	/	/	/
Cc1nc(CNS(=O)(=O)c2cccc(F)c2)cs1	-2%	-29%	i	5%	34%	-5%	/	/	/
CSc1ncc(C(=O)Nc2cc(Cl)ccc2C)c(-c2ccccc2)n1	6%	-24%	-2%	-2%	14%	1%	/	/	/
Cc1cc(C)n(-c2ncc3c(n2)N(CCO)CCOC3=O)n1	-5%	-8%	i	-1%	11%	-4%	/	/	/
COc1cc2c(cc1OC)C(=O)C(c1ccc3c(c1)OCO3)CC2 (stereo unspecified)	/	/	-5%	-5%	/	/	/	/	/
CN(CCO)c1nc(N)c2c(N)nc3c(c2c1C#N)CC(=O)N3Cc1cccs1	-19%	71%	2%	?	90%	-7%	/	/	/
O=C(O)c1ccc(-c2ccc(/C=c3/sc4nc5ccccc5n4c3=O)o2)cc1Cl	13µM*	3.2µM*	10µM*	1.6µM*	4µM*	10µM*	15*	6*	?	PGK validate=12µM*;Pol kappa inh-2=3*
Cc1cncn1CCc1nc2c3ccccc3nc(SCC(=O)Nc3ccc(F)cc3)n2n1	20%	33%	?	-20%	-11%	-4%[60.1 µM]	/	/	/	PGK validate=-14%
CC(=O)c1ccc(NC(=O)CSc2nnc3c(n2)[nH]c2ccccc23)cc1	?	-18%	9%	45µM*	8.9µM*	3%	?	?	/	Pol kappa inh-2=47*
O=C(O)c1ccc(NS(=O)(=O)c2ccc3c(c2)C2C=CCC2C(c2ccccc2F)N3)cc1 (stereo unspecified)	40µM*	?	-2%	10µM*	?	35µM*	38*	19*	30*
O=C1Nc2ccccc2/C1=N/N=C/c1ccc(-c2ccc([N+](=O)[O-])cc2)o1	-9%	31%	-3%	?	-19%	6%	?	/	/
O=C1NC2c3c(Cl)sc(Cl)c3C(=O)C2O1 (stereo unspecified)	?	25µM*	?	3.2µM*	/	?	4.2*	6*	?	Pol kappa inh-2=2.7*
CCOc1ccccc1NC(=O)CSc1nc2ccccc2c2nc(CCn3cncc3C)nn12	-25%	?	13%	-24%	?	-12%[60.1 µM]	/	/	?
CCN1/C(=C/c2ccc3cc(C)ccc3[n+]2CC)Sc2cc(C)c(C)cc21	32µM*	87%	0%	?	14µM*	-22%	42*	76*	4.8*
Cc1cc2[nH]c3c(c[n+](C)c4ccccc34)c2cc1C	?	4.5µM*	-3%	?	1.3µM*	25µM*	15*	/	3.8*
COc1cccc2c1C(=O)c1c(O)c3c(c(O)c1C2=O)CC(O)(C(=O)CO)CC3OC1CC(N(C)C)C(O)C(C)O1 (stereo unspecified)	18µM*	40µM*	-14%	?	/	?	2.7*	27*	34*	Pol kappa inh-2=34*
Cc1cc2nc(/N=C(\N)NC(=O)C(C)C)nc(C)c2cc1C	-5%	-5%[58.9 µM]	-8%	-14%	-22%	2%	/	/	/
Cc1ccc(-c2cc(C(=O)NCc3ccco3)c3ccccc3n2)o1	-4%	?	?	7.9µM*	18µM*	79µM*	?	?	/
SMILES	FEN1 inh-1	Pol iota inh	Tb PGK inh	Pol eta inh-1	POLB inh	Pol kappa inh-1	POLI cherry-pick	Pol eta inh-2	FEN1 inh-2	others
COc1ccc(-c2nc3scc(CCNS(=O)(=O)c4cccs4)n3n2)cc1	-4%	-9%	i	-14%	8%	-14%[60.1 µM]	/	/	/
CN(C)c1ccc(-c2nc3ccccn3c2/N=C/c2ccc(Br)cc2)cc1	6%	5%	?	-12%	-1%	-11%	/	/	/	PGK validate=?
O=C(COc1ccccc1C(=O)Nc1ccccc1)Nc1ccc2ccccc2c1	10%	?	/	/	/	-5%	/	/	/
COC(=O)c1ccc(C)c(NC(=O)CSc2sc3c(O)cc(=O)[nH]c3c2C#N)c1	?	13µM*	-25%	10µM*	35µM*	22µM*	/	?	/	Pol kappa inh-2=?
O=C(O)c1ccccc1NS(=O)(=O)c1ccc(N/N=C/c2cccc(O)c2O)c([N+](=O)[O-])c1	40µM*	10µM*	8.9µM*	3.2µM*	/	28µM*	34*	30*	48*	PGK validate=12µM*
O=C(O)C(c1ccccc1)N1C(=O)/C(=C\c2ccc(O)c(O)c2)SC1=S (stereo unspecified)	?	?	?	3.2µM*	4µM*	7.1µM*	15*	4.8*	30*	Pol kappa inh-2=2.7*
CN1\C(=C/C=C/C=C/C=[N+](C)C)C(C)(C)c2ccccc21	89µM*	18µM*	?	40µM*	16µM*	50µM*	38*	34*	85*	Pol kappa inh-2=38*
